From PubChem BioAssay (NCI)
About 79,000 compounds went through this panel and 15% of them were active in at least one assay; those are over-represented in the sample as a whole. Unmarked numbers belong to inactive results. The source made the active and inactive calls. Cut-off read from the data, not from the text of the source: active = growth inhibition above about 70%; inactive = the rest.

Experiment: NCI Yeast Anticancer Drug Screen. Data for the bub3 strain (AID 167)
Conditions: S. cerevisiae bub3 mutant strain, at 50.0 µM, hits give high values
How it was run: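 Part of a panel of yeast mutants defective in DNA damage repair or cell cycle regulation. Each strain is grown with compound, and inhibition is calculated relative to solvent-treated cultures.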

Row | SMILES | growth inhibition
1 | O=C(Nc1ccccc1)Oc1c(Cl)c(Cl)c(Cl)c(Cl)c1Cl | 54.4%
2 | CCN(CC)CCNc1ccc2nnn3c4ccc([N+](=O)[O-])cc4c(=O)c1c23 | 37.9%
3 | CCCCCCN(CCCCCC)CCC(=O)c1ccc2cc(Br)c3ccccc3c2c1 | 98.6% (active)
4 | COC(=O)/C=C1/Nc2ccc(Cl)cc2C(=O)NC1=O | 30.8%
5 | CN(C)COC(=S)SCN(C)C | 98.3% (active)
6 | Clc1ccc(-c2noc(CN3CCCCC3)n2)cc1 | 71.9% (active)
7 | CCCCCCCCCCCCCC(=O)OCC(O)CO (stereo not drawn) | 8.05%
8 | CCC[CH2][Sn]([CH2]CCC)([O]C(=O)c1cccc(F)c1)[O]C(=O)c1cccc(F)c1 | 49.9%
9 | CCCCCCCCCCCCCCCCC1CCc2ccccc21 (stereo not drawn) | 75.8% (active)
10 | CCOC(=O)NCCCc1ccc2oc3ccccc3c2c1 | 19.8%

Experiment: NCI Yeast Anticancer Drug Screen. Data for the mlh1 rad18 strain (AID 175)
Conditions: S. cerevisiae mlh1 rad18 strain growth inhibition; at 5.0 µM (retest, dose inferred, filed as 0.5); hits give high values
How it was run: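 A repair-deficient yeast strain is exposed to test compound, and growth is scored relative to vehicle-treated controls.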

Row | SMILES | growth inhibition
11 | O=C(/C=C/c1cccc(Cl)c1)c1ccccc1 | 10%
12 | COc1cccc(N2C(=O)C3CC(CC(C)(C)C)c4c([nH]c5ccccc45)C3C2=O)c1 (stereo not drawn) | 8%
13 | O=C1c2ccccc2NC(=O)C2C1C(c1ccccc1)CC2(O)c1ccccc1 (stereo not drawn) | 21%
14 | CCOC(=O)C1SC(=Nc2ccc(Cl)cc2)N=C1C (stereo not drawn) | 34%
15 | COC(=O)c1nc(=S)[nH]c(C(=O)OC)c1C(=O)c1ccccn1 | -15%
16 | Cn1c2c(c3ccccc31)CCN1C[C@@H]3CCCC[C@H]3C[C@@H]21 | 0%
17 | CCCCCCCCCCCC1=NCCN1CCNCCCC | 11%
18 | CN=C(N)N/N=C(\C)c1ccc2c(c1)Cc1cc(/C(C)=N/NC(N)=NC)ccc1-2 | 59%
19 | O=C(Nc1ccccc1)OCCc1ccc(Br)cc1 | -5%
20 | CN(C)CC/C(=N\Nc1ccc(Cl)cc1)c1ccccc1 | 99% (active)
21 | O=C1Nc2ccccc2/C1=N\N=c1/scc(-c2ccccc2)n1-c1ccccc1 | 9%
22 | CC(C)(C)C(=O)CC(=O)C(F)(F)C(F)(F)C(F)(F)F.CC(C)(C)C(=O)CC(=O)C(F)(F)C(F)(F)C(F)(F)F.CC(C)(C)C(=O)CC(=O)C(F)(F)C(F)(F)C(F)(F)F.[Fe] | 32%
23 | COc1cc(N=Nc2cccc(S(N)(=O)=O)c2)c2ccccc2c1N | 5%
24 | O=C(/C=C/C(=O)OCCCl)OCCCl | 4%
25 | CCc1ccccc1NC(=O)C1=C(C)NC(C)=C(C(=O)Nc2c(CC)cccc2CC)C1c1ccc2c(c1)OCO2 (stereo not drawn) | 28%
26 | Oc1c(Cl)cc(Cl)c2cccnc12 | 43%
27 | COc1ccc2c(c1)[n+]([O-])c(-c1ccccc1)c(N)[n+]2[O-] | 82% (active)

Row | SMILES | growth inhibition
28 | O=c1cccccc1[O-].O=c1cccccc1[O-].O=c1cccccc1[O-].[Sm+3] | 14%
29 | CCCCCCCCCCCCCCCCNc1ccn(C2CC(OP(=O)(O)OCC3OC(n4cc(CC)c(=O)[nH]c4=O)CC3O)C(CO)O2)c(=O)n1 (stereo not drawn) | 59%
30 | Nc1ccccc1OCC(O)CN1CCN(Cc2ccccc2)CC1 (stereo not drawn) | 14%
31 | O=S(=O)(O)c1ccc(O)c2cc(Nc3ccccc3)ccc12 | 3%
32 | CCOC(=O)/C(=C\c1ccc(-c2ccccc2)cc1)C(C)=O | -27%
33 | O=C(C(Oc1ccc(Cl)cc1)Oc1ccc(Cl)cc1)N(O)c1ccccc1OCc1ccccc1 | 11%
34 | CN(C)CC1CCC/C(=C\c2ccc(Cl)cc2)C1=O (stereo not drawn) | -14%
35 | COc1ccc(/C=N/Nc2ccccc2)cc1 | 8%
36 | O=C1c2ccccc2-c2ccccc2C(=O)C1(Br)Br | 0%
37 | CC(=O)Nc1ccc(C(=O)n2[nH]c(C)c(/C=C3\C(=O)C=Cc4ccccc43)c2=O)cc1 | 42%
38 | CC1OC2CC(=O)OC2C2=C1C(=O)c1c(O)cccc1C2=O (stereo not drawn) | 99% (active)
39 | CCOC(=O)C(CCSC)C(=O)OCC | -3%
40 | C[CH2][Sn]([CH2]C)([O]C(=O)c1cccc(OC)c1)[O][Sn]([CH2]C)([CH2]C)[O]C(=O)c1cccc(OC)c1 | 40%
41 | O=C(Nc1ccccc1)Oc1c(Cl)c(Cl)c(Cl)c(Cl)c1Cl | 6%
42 | CCN(CC)CCNc1ccc2nnn3c4ccc([N+](=O)[O-])cc4c(=O)c1c23 | 11%
43 | CCCCCCN(CCCCCC)CCC(=O)c1ccc2cc(Br)c3ccccc3c2c1 | 43%
